As a reminder, the AC50 is the concentration at which the activity in the assay is half-maximal.

Assay [1] can be described thus: BSK_4H_Eotaxin3: BioMAP Diversity Plus: 4H Assay for Eotaxin 3 Biomarker Activity (AID 2283000).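 As to outcome: CCL26 protein level quantified by ELISA in parallel with SRB cytotoxicity check.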 The following applies: primary human endothelial cells (HUVEC); actives raise or lower the signal. The method, boiled down:
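HUVEC, 24 h post-dose, ELISA for Eotaxin-3/CCL26. Gain or loss of signal fitted bidirectionally vs DMSO baseline.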

Read-out in assay [2]: Intercellular Adhesion Molecule 1 (ICAM1), ICAM1 (gene 3383)
As to the kind of experiment: BSK_3C_ICAM1: BioMAP Diversity Plus: 3C Assay for Intercellular Adhesion Molecule 1 (ICAM1) Biomarker Activity (AID 2283003). The note with it: primary human endothelial cells (HUVEC); actives raise or lower the signal. The method, boiled down: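 ELISA read-out of ICAM-1; HUVEC (primary human), 3C system, 24 h post-dosing; bidirectional fit vs DMSO baseline.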

Read-out in assay [3]: Interleukin-1 alpha (IL1a), IL1A (gene 3552)
The assay is described as follows: BSK_BE3C_IL1a: BioMAP Diversity Plus: BE3C Assay for Interleukin-1 alpha (IL1a) Biomarker Activity (AID 2283016). The note with it: primary human bronchial epithelial cells; actives raise or lower the signal. In a few lines: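 ELISA read-out of IL-1a from human lung bronchial epithelial primary cells, 24 h post-dose. Gain or loss of signal fitted relative to DMSO negative control.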

Read-out in assay [4]: Monocyte Chemoattractant Protein-1 (MCP1), CCL2 (gene 6347)
The assay is described as follows: BSK_3C_MCP1: BioMAP Diversity Plus: 3C Assay for Monocyte Chemoattractant Protein-1 (MCP1) Biomarker Activity (AID 2283017). The following applies: primary human endothelial cells (HUVEC); actives raise or lower the signal. In a few lines:
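Primary human umbilical vein endothelial cells (3C system) were exposed to test chemical for 24 h, after which MCP-1 was quantified by ELISA. Activity was fitted bidirectionally against DMSO as negative control and baseline.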

Read-out in assay [5]: Interleukin-8 (IL8), CXCL8 (gene 3576)
The assay is described as follows: BSK_3C_IL8: BioMAP Diversity Plus: 3C Assay for Interleukin-8 (IL8) Biomarker Activity (AID 2283020). The following applies: primary human endothelial cells (HUVEC); actives raise or lower the signal. In a few lines:
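HUVEC, 3C stimulation; 24 h compound exposure; IL-8 read by ELISA; gain or loss of signal fitted relative to DMSO control.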

Assay [6] can be described thus: BSK_3C_SRB: Viability Assessment in the BioMAP Diversity Plus: 3C Assay (AID 2283023).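 Also: fitted both ways against DMSO so a hit may be signal rise or drop.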 The note with it: primary human endothelial cells (HUVEC). The method, boiled down:
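Primary human umbilical vein endothelial cells in the 3C system were read 24 h after compound dosing. Total protein was stained with 0.1% sulforhodamine B after 10% TCA fixation and read at 560 nm, with bidirectional fitting against DMSO as baseline.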

Read-out in assay [7]: Pselectin, SELP (gene 6403)
As to the kind of experiment: BSK_4H_Pselectin: BioMAP Diversity Plus: 4H Assay for Pselectin Biomarker Activity (AID 2283026). The following applies: primary human endothelial cells (HUVEC); actives raise or lower the signal. In a few lines: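 HUVEC, 24 h chemical exposure; P-selectin read by ELISA. Bidirectional curve fit vs DMSO baseline; gain or loss of signal scored.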

The nature of assay [8]: BSK_4H_SRB: Viability Assessment in the BioMAP Diversity Plus: 4H Assay (AID 2283027).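 Also: cells exposed to compound for 24 h before staining.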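 As to AC50: curves fitted both ways versus DMSO so AC50 may be loss or gain.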 The following applies: primary human endothelial cells (HUVEC). The method, boiled down: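 Cytotoxicity readout: sulforhodamine B (0.1%) staining of total protein after 10% TCA fixation, measured at 560 nm in human umbilical vein endothelium at 24 h. DMSO set the baseline; fitting was bidirectional.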

Read-out in assay [9]: Human Leukocyte Antigen - DR isotype (HLADR), HLA-DRA (gene 3122)
As to the kind of experiment: BSK_BE3C_HLADR: BioMAP Diversity Plus: BE3C Assay for Human Leukocyte Antigen - DR isotype (HLADR) Biomarker Activity (AID 2283032). The following applies: primary human bronchial epithelial cells; actives raise or lower the signal. The method, boiled down:
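Primary human bronchial epithelial cells (BE3C); 24 h chemical exposure; HLA-DR by ELISA; bidirectional curve fit vs DMSO baseline.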

Read-out in assay [10]: Monokine induced gamma interferon (MIG), CXCL9 (gene 4283)
The assay is described as follows: BSK_BE3C_MIG: BioMAP Diversity Plus: BE3C Assay for Monokine induced gamma interferon (MIG) Biomarker Activity (AID 2283035).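 As to outcome: MIG protein measured by ELISA in BE3C cultures after 24 h of dosing.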 The following applies: primary human bronchial epithelial cells; actives raise or lower the signal. In a few lines: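 hu bronchial epithelial 1° cells, 24 h cpd; MIG by ELISA; bidirectional fit, DMSO = baseline.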

Read-out in assay [11]: Transforming growth factor beta 1 (TGFb1), TGFB1 (gene 7040)
The assay is described as follows: BSK_BE3C_TGFb1: BioMAP Diversity Plus: BE3C Assay for Transforming growth factor beta 1 (TGFb1) Biomarker Activity (AID 2283036;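 as to outcome: TGF-b1 protein level measured by ELISA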). The following applies: primary human bronchial epithelial cells; actives raise or lower the signal. The method, boiled down:
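Read-out: ELISA for TGF-b1 in primary human bronchial epithelial cultures, 24 h post-dose. Bidirectional curve fitting vs DMSO control; gain or loss of signal both scored.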

Read-out in assay [12]: urokinase plasminogen activator (uPA), PLAU (gene 5328)
The assay is described as follows: BSK_BE3C_uPA: BioMAP Diversity Plus: BE3C Assay for urokinase plasminogen activator (uPA) Biomarker Activity (AID 2283038).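 As to outcome: uPA protein level quantified by ELISA in cell cultures; uPA read one day after compound addition.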 The following applies: primary human bronchial epithelial cells; actives raise or lower the signal. In a few lines: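 Human primary bronchial epithelial cells were exposed to chemical for 24 h, then uPA levels were measured by ELISA. Responses were fitted bidirectionally against DMSO as negative control and baseline. Parallel SRB staining of total protein gauged overt cytotoxicity.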

Read-out in assay [13]: Macrophage colony-stimulating factor (MCSF), CSF1 (gene 1435)
The assay is described as follows: BSK_CASM3C_MCSF: BioMAP Diversity Plus: CASM3C Assay for Macrophage colony-stimulating factor (MCSF) Biomarker Activity (AID 2283044).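 Also: M-CSF protein amount quantified by ELISA after 24 h exposure.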 The following applies: primary human coronary artery smooth muscle cells; actives raise or lower the signal.

Read-out in assay [14]: Low-density lipoprotein receptor (LDLR), LDLR (gene 3949)
The assay is described as follows: BSK_CASM3C_LDLR: BioMAP Diversity Plus: CASM3C Assay for Low-density lipoprotein receptor (LDLR) Biomarker Activity (AID 2283045).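 Also: LDLR protein level on the cell surface quantified by ELISA.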 The following applies: primary human coronary artery smooth muscle cells; actives raise or lower the signal.

Read-out in assay [15]: serum amyloid A (SAA), SAA1 (gene 6288)
The assay is described as follows: BSK_CASM3C_SAA: BioMAP Diversity Plus: CASM3C Assay for serum amyloid A (SAA) Biomarker Activity (AID 2283049).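 Also: SAA protein level quantified by ELISA.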 The following applies: primary human coronary artery smooth muscle cells; actives raise or lower the signal.

Assay [16] is described as follows: BSK_CASM3C_SRB: Viability Assessment in the BioMAP Diversity Plus: CASM3C Assay (AID 2283050).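 Also: total protein by SRB staining as cytotoxicity measure in parallel cultures.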 The following applies: primary human coronary artery smooth muscle cells.
Read-out in assay [17]: Vascular cell adhesion molecule 1 (VCAM1), VCAM1 (gene 7412)
The assay is described as follows: BSK_CASM3C_VCAM1: BioMAP Diversity Plus: CASM3C Assay for Vascular cell adhesion molecule 1 (VCAM1) Biomarker Activity (AID 2283055).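 Also: VCAM-1 protein level quantified by ELISA on the cells.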 The following applies: primary human coronary artery smooth muscle cells; actives raise or lower the signal.

Read-out in assay [18]: Macrophage colony-stimulating factor (MCSF), CSF1 (gene 1435)
As to the kind of experiment: BSK_hDFCGF_MCSF: BioMAP Diversity Plus: hDFCGF Assay for Macrophage colony-stimulating factor (MCSF) Biomarker Activity (AID 2283060). The note with it: primary human foreskin fibroblasts; actives raise or lower the signal. In a few lines: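 Human foreskin primary fibroblasts were treated with test chemical for 24 h, and M-CSF was then measured by ELISA. Data were fitted bidirectionally against DMSO as the negative control and activity baseline.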

Read-out in assay [19]: Interleukin-1 alpha (IL1a), IL1A (gene 3552)
As to the kind of experiment: BSK_KF3CT_IL1a: BioMAP Diversity Plus: KF3CT Assay for Interleukin-1 alpha (IL1a) Biomarker Activity (AID 2283070). The note with it: primary human keratinocytes with fibroblasts; actives raise or lower the signal. The method, boiled down: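 Readout is IL-1a level by ELISA, compared bidirectionally with DMSO as baseline. Cells: human keratinocytes co-cultured with foreskin fibroblasts, harvested 24 h post-dose.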

Read-out in assay [20]: TIMP metallopeptidase inhibitor 2 (TIMP2), TIMP2 (gene 7077)
The assay is described as follows: BSK_KF3CT_TIMP2: BioMAP Diversity Plus: KF3CT Assay for TIMP metallopeptidase inhibitor 2 (TIMP2) Biomarker Activity (AID 2283071). The following applies: primary human keratinocytes with fibroblasts; actives raise or lower the signal. The method, boiled down: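 ELISA readout of TIMP-2 in keratinocyte plus foreskin fibroblast co-cultures (human skin primary cells), 24 h post-dose. Gain or loss of signal fitted relative to DMSO.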

Values joined by “and” are separate entries in the source; they are usually repeats but may differ in a detail not shown here. Identical values can stand only once. The source holds several records for some structures; these can differ, active in one and inactive in another. Active and inactive are the calls of the source. The calls were made as follows: active = hit-call score of the fitted dose curve at least 0.9, where 1 is the maximum; inactive = score below 0.9.

`O=C(O)CCCc1ccc(N(CCCl)CCCl)cc1`: the AC50 in assay [1] is 26.3 µM (active) and 20 µM (active); in assay [2] it was 20 µM (active); in assay [3], 20 µM (active); in assay [4], 20 µM (active) and 28.2 µM (active); in [6], 20 µM (active); in assay [7] it was 13.6 µM (active) and 20 µM (active). Further, the AC50 in assay [8] is 20 µM (active); in assay [9], 22 µM (active) and 29.6 µM (active); in assay [10], 28.9 µM (active); in [11] it was 20 µM (active); in assay [12] it was 8.11 µM (active); in assay [13] it was 17 µM (active) and 15.7 µM (active). The AC50 was 20 µM (active) in [14]; 20 µM (active) in assay [15]; 24.8 µM (active) and 20 µM (active) in [16]; 17 µM (active) and 20 µM (active) in assay [17]; 16.6 µM (active) in [18]; 12.3 µM (active) in [19]. Also, in assay [20], the AC50 is 30.6 µM (active) and 32.6 µM (active). For the same compound, the outcome in assay [2], in [5], in [10], in [11], in assay [12] and in assay [14] was inactive. For the same compound, the outcome in [15], in [18] and in [19] was inactive.

`O=C1C=CC(=O)C=C1`: the AC50 was 20 µM (active) in assay [1]; 20 µM (active) and 28.6 µM (active) in assay [2]; 33 µM (active) in [3]; 20 µM (active) in assay [4]; 32.9 µM (active) in assay [5]; 28 µM (active) in assay [6]. For the same compound, the AC50 was 14.1 µM (active) in [7]; 28.7 µM (active) in assay [8]; 27 µM (active) in [9]; 12.1 µM (active) in assay [13]; 4.88 µM (active) in [16]; 9.42 µM (active) and 24.7 µM (active) in assay [17]. Further, the AC50 in assay [18] is 16 µM (active) and 13.5 µM (active); in assay [19] it was 30.3 µM (active) and 26.4 µM (active); in [20] it was 28.7 µM (active) and 12.4 µM (active). For the same compound, the result in assay [3], in [4], in assay [5], in assay [6], in assay [7] and in [8] was inactive. The result in assay [9], in [10], in [11], in assay [12], in [13] and in assay [14] was inactive. Moreover, the result in assay [15] and in assay [16] was inactive.

For the compound `C=CCN(CC=C)C(=O)C(Cl)Cl`, the outcome in [1], in [2], in assay [3], in assay [4], in assay [5] and in [6] was inactive. Also, the result in assay [7], in assay [8], in [9], in assay [10], in assay [11] and in assay [12] was inactive. Also, the result in assay [13], in assay [14], in assay [15], in [16], in assay [17] and in assay [18] was inactive. For the same compound, the outcome in assay [19] and in [20] was inactive.

For the compound `COCC(=O)N(c1c(C)cccc1C)N1CCOC1=O`, the outcome in assay [1], in assay [2], in [3], in assay [4], in [5] and in assay [6] was inactive. Also, the outcome in [7], in assay [8], in assay [9], in [10], in assay [11] and in assay [12] was inactive. Besides, the result in assay [13], in assay [14], in assay [15], in assay [16], in assay [17] and in assay [18] was inactive. For the same compound, the result in [19] and in assay [20] was inactive.

As for `O=[N+]([O-])C=Cc1ccccc1`, the AC50 in [1] was 9.12 µM (active); in assay [2] it was 7.32 µM (active); in assay [3] it was 2.28 µM (active); in [4] it was 7.71 µM (active); in assay [5], 10 µM (active); in assay [6], 9.73 µM (active). Also, the AC50 is 5.78 µM (active) in assay [7]; 5.27 µM (active) in assay [8]; 1.56 µM (active) in assay [9]; 3.89 µM (active) in [10]; 5.17 µM (active) in assay [11]; 1.03 µM (active) in assay [12]. Further, the AC50 in assay [13] is 20 µM (active); in assay [14], 25.7 µM (active); in assay [16], 20 µM (active); in [17], 8.66 µM (active); in assay [18], 2.91 µM (active); in [19], 5.78 µM (active). In [20], the AC50 is 8.02 µM (active). Also, in assay [15], the result was inactive.

(Values after PubChem BioAssay (EPA / NIEHS).)
